Assay outcomes from PubChem BioAssay.
HEK293 tox = cytotoxic in the GLP-1 receptor inverse agonist counter-screen; AID 624418; 410,000 compounds, 0.13% hits; Potency, µM (titrated, usually from 38.3 µM), for inactives: top-dose activity change, negative = inhibition, most hits filed as inhibitors; HEK293 cAMP-luciferase reporter cells, luminescence, 24 h;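 further: loss of luciferase light is scored as toxicity; potency means the concentration at half of the fitted maximal effect; on the % scale 0 is the no-effect control and ±100 the full control effect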
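To flag toxic compounds, the library was rerun on cells for 24 hr at 37 deg C and 5% CO2. Viability-linked luminescence was captured 12 min after adding luciferase detection reagent.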
GLP-1R inv ag = inverse agonists of human GLP-1 receptor; P43220; AID 624417; 410,000 compounds, 1.6% hits; HEK293 GLP-1R CRE-luciferase, luminescence, 24 h; GLP-1R form is constitutively active; Potency, µM (top dose mostly 38.3 µM), without a hit: at the highest dose activity change, negative = inhibition, actives largely listed as inhibitors; further: potency means the concentration at half of the fitted maximal effect; on the % scale 0 is the no-effect control and ±100 the full control effect; nearly all actives have a fitted effect of over 55% in size
Target sequence (P43220 whole entry, looked up): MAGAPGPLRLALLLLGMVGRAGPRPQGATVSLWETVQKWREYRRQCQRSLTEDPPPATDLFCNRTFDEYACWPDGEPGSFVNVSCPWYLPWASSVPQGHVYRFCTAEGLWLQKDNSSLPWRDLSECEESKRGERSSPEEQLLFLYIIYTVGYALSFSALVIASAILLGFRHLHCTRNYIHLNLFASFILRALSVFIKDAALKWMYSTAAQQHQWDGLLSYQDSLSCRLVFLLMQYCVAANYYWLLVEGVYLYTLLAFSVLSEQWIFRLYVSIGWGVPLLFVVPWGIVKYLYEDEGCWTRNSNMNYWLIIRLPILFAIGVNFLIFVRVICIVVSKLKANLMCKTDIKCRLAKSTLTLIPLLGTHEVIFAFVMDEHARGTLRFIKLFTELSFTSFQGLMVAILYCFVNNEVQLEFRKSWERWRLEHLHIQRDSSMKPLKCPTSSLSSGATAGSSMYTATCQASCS
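HEK293 cells stably co-expressing constitutively active GLP-1R and a cAMP-responsive luciferase reporter were seeded in DMEM with 10% Nu serum, given compounds after 12 h, and incubated 24 h at 37 deg C. Luminescence was then read.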
MmCpn inh = inhibitors of Methanococcus maripaludis chaperonin TRiC (MmCpn) | purified Mm-Cpn ATPase, ADP Transcreener TR-FRET | Potency, µM (highest dose often 76.9 µM), for inactives: at the highest dose activity, negative = inhibition, usual class: inhibitors | 330,000 compounds, 0.031% hits | AID 504842; further: potency means the concentration at half of the fitted maximal effect; on the % scale 0 is the no-effect control and ±100 the full control effect; nearly all actives have a fitted effect of over 80% in size
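Inhibition of chaperonin ATP hydrolysis is measured as reduced ADP production, detected by competitive TR-FRET in which signal falls with ADP. Final enzyme 25 nM and ATP 10 uM, reacted 30 min at 37°C.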
GLP1R ag = GLP-1 receptor (human) agonism; P43220; HEK293 GLP-1R CRE-luciferase, luminescence, 4-6 h; cells express a hypersensitive GLP-1R form; Potency, µM (top dose mostly 45.6 µM), for inactives: at the highest dose activation, most hits filed as activators; 380,000 compounds, 0.007% hits; AID 624172; further: potency means the concentration at half of the fitted maximal effect; % of control where 0% means no effect
CCT modulator = changes cytosolic chaperonin activity; purified chaperonin ATPase assay, HTRF ADP detection, 30 min; activity change, % (no concentration beside the values), hits read low; 360,000 compounds, 0.3% hits; in the data active means activity change below about -30%; further: on the % scale 0 is the no-effect control and ±100 the full control effect
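Enzyme 40 or 20 nM (batch-dependent) in Tris pH 7.4/KCl/MgCl2/DTT; cpd 76 uM single point; ATP 10 uM; 30 min 37 °C; Transcreener ADP HTRF detection, 30 min RT; ratio 665/615.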
uPA surface inh = cell surface uPA generation inhibition; cell surface uPA generation assay, qHTS; 330,000 compounds, 0.31% hits; Potency, µM (doses to about 38.3 µM), inactives show top-dose activity change, negative = inhibition, usual class: inhibitors; AID 540303; active means well fitted inhibition curve with a large enough effect; inconclusive means small, poorly fitted or top-dose-only effect; inactive means no such curve, though single readings can be large or run the other way; tested in mouse RAW 264.7 cells; further: potency means the concentration at half of the fitted maximal effect; on the % scale 0 is the no-effect control and ±100 the full control effect; nearly all actives have a fitted effect of over 55% in size
An asterisk follows results filed as active; ? = inconclusive; / = not tested or not shown; [ ] = remark or other dose. Hits are enriched below; roughly 2.2% of the tested compounds scored in any of these assays. Unless noted, the call rests on the fitted dose curve; in most records, active means well fitted curve in the direction sought with a large enough effect; inconclusive means small, poorly fitted or top-dose-only effect, or another doubt; inactive means no such curve, though single readings can be large; an effect the other way counts as inactive or inconclusive.

SMILES | HEK293 tox | GLP-1R inv ag | MmCpn inh | GLP1R ag | CCT modulator | uPA surface inh
Cc1cc(Br)ccc1NC(=O)CN1C(=O)C2C3CC(c4ccccc4)C(C3)C2C1=O (stereo not drawn) | -14% | 10µM* | 1% | -8% | -1 | 10%
CCOC(=O)c1sc2nc(C)nc(NCc3ccc(F)cc3)c2c1C | -14% | 7.1µM* | -11% | 13% | 1 | 4%
COC(=O)c1[nH]c2c(c1C)C(=O)CC(c1cc(OC)ccc1OC)C2 (stereo not drawn) | 7% | ? | -1% | 3% | -2 | 5.6µM*
Cc1ccc(S(=O)(=O)N2CCOCC2)cc1NC(=O)COc1cccc(Oc2ccccc2)c1 | 12% | 10µM* | 0% | -2% | -1 | -26%
Cc1c(NS(=O)(=O)c2ccc(C(C)(C)C)cc2)c(=O)n(-c2ccccc2)n1C | 1% | -3% | / | / | / | /
Cc1ccc(NC(=O)Cc2ccc(-n3c(C)nc4cccnc43)cc2)c(Cl)c1 | -7% | 0% | / | / | / | /
OC(CNc1ccnc2cc(Cl)ccc12)CNC1CCCCC1 (stereo not drawn) | 5µM* | ? | / | -12% | -2 | -2%
CCCC(=O)Nc1ccccc1C(=O)OCc1cc(=O)n2nc(C(C)C)sc2n1 | 3% | 3% | / | / | / | /
O=C(c1cccc(Cl)c1)N(Cc1ccco1)Cc1ccccc1Cl | -8% | 10µM* | / | / | / | /
O=C(NCCC1=CCCCC1)C1COc2ccccc2O1 (stereo not drawn) | 13% | 8.9µM* | 1% | 0% | 0 | -6%
CC(=O)n1cc(C2CC(=O)OC3=C2CC(=O)C(C)(C)C3)c2ccccc21 (stereo not drawn) | -3% | 6% | / | 6% | -106* | /
CCCC(=O)N1CCc2cc(OC)c(OC)cc2C1COc1ccc2c(C)cc(=O)oc2c1 (stereo not drawn) | -12% | 10% | / | / | / | /
CC(C)(C)C(=O)C1=C(O)C(=O)N(Cc2ccccc2)C1c1ccccc1Cl (stereo not drawn) | 1% | ? | -9% | -4% | -2 | 10µM*
Cc1ccc2c(C)c(C(=O)NCCN3CCOC3=O)oc2c1C | -4% | 4% | 0% | 20% | 2 | -6%
COc1ccc(C(=O)Nc2ccc(C3(C#N)CCCC3)cc2)cc1 | -7% | -39% | -3% | 12% | 1 | -9%
NNc1nc2ccccc2nc1C(F)(F)F | -3% | -6% | 1% | 0% | -2 | -3%
COc1cc(C(=O)OCc2cc(=O)n3ccsc3n2)cc(OC)c1OC | -23% | ? | / | / | / | /
CCn1c(=O)c(CCC(=O)N2CCN(c3ccccn3)CC2)c(C)c2c(C)nn(-c3cccc(C)c3)c21 | 6% | 7% | -9% | 0% | -35* | 10%
CCOC(=O)c1ccccc1NC(=O)CSc1ccc(-c2sc(-c3ccccc3)nc2C)nn1 | 8% | 1% | / | / | / | /
CCCc1cc(C(=O)NC2CCCCC2)no1 | -2% | -8% | -1% | 21% | 1 | 8%
COc1ccc(C(=O)CN2CCN(CCN3C(=O)c4cccc5cccc(c45)C3=O)CC2)cc1 | -16% | ? | / | -1% | -3 | -5%
O=C(NCc1ccccc1)C1=C[C@@H](c2csc3ccccc23)C[C@@H](OCc2ccc(CO)cc2)O1 | -6% | 8.9µM* | / | -1% | -1 | ?
CN1CCC(N(C)S(=O)(=O)c2ccc(NC(=O)Cc3ccc(F)cc3)cc2)CC1 | -13% | ? | -2% | -4% | 1 | -15%
c1ccc(-c2cn3c(n2)-c2ccccc2C3)cc1 | 16% | ? | -1% | -15% | -1 | 6.3µM*
COc1ccc(Oc2ccccc2/C=N/O)cc1 | 8% | 1µM* | 1% | 2% | -1 | 8%
SMILES | HEK293 tox | GLP-1R inv ag | MmCpn inh | GLP1R ag | CCT modulator | uPA surface inh
Cc1ccc(S(=O)(=O)c2nc(-c3cccs3)oc2SCC(=O)Nc2cc(C)cc(C)c2)cc1 | -11% | ? | / | / | / | /
Cc1ccc(N2CCN(C(=O)C3CCN(c4ncnc5c4nc4n5CCCCC4)CC3)CC2)c(C)c1 | -16% | -1% | / | / | / | /
CCN(CC)C(=O)c1cc(-c2ccc(Cl)cc2)on1 | -1% | 1% | / | / | / | /
CCOc1cc(N2CCOCC2)c(OCC)cc1NC(=O)CN1CCc2ccccc2C1 | -16% | 4.5µM* | 0% | 12% | 2 | 5%
Cc1ccc(C(=O)NCC2(c3ccccc3)CCCC2)cc1 | 77% | 2.5µM* | -2% | 18% | 0 | -1%
COc1cccc2nc3c(C(=O)NCCN(C)C)cccc3cc12 | -1% | 13µM* | / | -28% | 1 | -7%
Cc1ccc(C(=O)OC2OC(=O)C(Cl)=C2N2CCOCC2)cc1 (stereo not drawn) | -6% | -5% | 3% | -1% | -50* | -3%
Cc1ccccc1OCCN1CCC(Cc2ccccc2)CC1 | -19% | 8.9µM* | -1% | 4% | -2 | 0%
Cc1ccccc1[C@@]1(C)ON(c2ccccc2C(F)(F)F)C1=O | -48% | 11µM* | 0% | -2% | 1 | ?
O=C(c1ccc(OC2CCN(Cc3ccc(C(F)(F)F)cc3)CC2)cc1)N1CCCCC1 | -4% | ? | 4% | 6% | -1 | 0%
COc1ccc(OCC(=O)Nc2ccc(N3CCN(C(=O)c4ccccc4)CC3)c(Cl)c2)cc1 | 7% | 10µM* | -2% | 0% | -2 | -10%
CCN(CC)c1nc2ccccc2n(Cc2cccc(OC)c2)c1=O | 7% | 3.5µM* | -1% | 18% | -1 | 3%
CCCN1CCC(N(CCc2ccccc2)Cc2ccccc2)CC1 | -5% | ? | -6% | 8% | -3 | 2%
CC(C)(C)OC(=O)N(CCc1ccccc1)Cc1ccccc1OCc1ccc(NC(=O)C2CCC2)cc1 | 2% | 3.5µM* | / | -2% | -5 | -7%
CC1(c2ccc3ccccc3c2)NC(=O)N(CC(=O)N2CCN(c3ccccc3O)CC2)C1=O (stereo not drawn) | 1% | 11µM* | -1% | 1% | 0 | -6%
C#CCOCCOCCOCCNc1nc(N2CCOCC2)nc(N2CCN(C(=O)[C@H](CCC(=O)O)n3cc(C(N)[C@H](C)CC)nn3)CC2)n1 (stereo partly drawn) | 5% | 5% | / | -2% | 1 | 3%
O=C1CC(c2ccc3c(c2)OCCO3)Oc2ccccc21 (stereo not drawn) | -5% | ? | 0% | 2% | 1 | 12%
